High-throughput results as filed in PubChem.
The entries come from a sample that favours hits as a whole.
Methyltransferases – Primary Screen for Target Class Profiling of Small Molecule Inhibitors of Methyltransferases; purified enzyme, MTase-Glo SAH luminescence; active compounds read low; calls only at 40 µM; 25,000 compounds, 3.9% hits; call rule not given here
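Each enzyme was reacted with SAM and its substrate, with compounds tested once at 40 uM; SAH formed was read by MTase-Glo luminescence.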
The depositor's hits bear a star; i = inactive; + = active, no number. % is set by controls: 0 for no effect and ±100 for the full control effect.

SMILES	Methyltransferases
Nc1c2c(nc3ccccc13)CCCC2	+
CC(C)Cn1c(=O)c2ccc(C(=O)NC(C)C)cc2n2c(=O)n(CC(=O)NC(C)C)nc12	i
CN(C)C/C=C/C(=O)Nc1cccc(C(=O)Nc2ccc(Nc3nccc(-c4cccnc4)n3)cc2)c1	+
O=C(NCc1nnc2n1CCCC2)[C@H]1CNC[C@H](C(=O)N2CCOCC2)C1	i
COCC1CN(C(=O)c2sccc2C)CC12CCOCC2 (stereo not drawn)	i
CCCCN1C(=O)c2cc3ccc(OC)cc3n2CC1(C)C(=O)NC1CCCCC1 (stereo not drawn)	i
Cc1ccc(NC(=O)N2Cc3c(sc4c3CCCC4)-n3cccc3C2c2ccccc2)cc1 (stereo not drawn)	i
COc1cc(C(=O)NC(=S)Nc2cccc(NC(=O)c3ccccc3)c2)cc(OC)c1OC	i
Oc1ccc(CC2NCCc3cc(O)c(O)cc32)cc1 (stereo not drawn)	i
CCCNC(=O)C1CCc2ncc(-c3ccc(OC)cc3)n2C1 (stereo not drawn)	i
COc1ccc(-c2cc3n(n2)CC(C)(C(=O)NC2CCCCC2)N(c2cccc(Cl)c2)C3=O)cc1 (stereo not drawn)	i
O=C(Nc1cc(C2CC2)nn1-c1ccccc1)c1ccc(C(F)(F)F)cc1	i
CCCCNC(=O)Cn1c(=O)oc2cc(S(=O)(=O)N3CC(C)CC(C)C3)ccc21 (stereo not drawn)	i
Cc1oc(C(O)c2ccccc2)nc1C(=O)Nc1ccc(C(=O)Nc2ccccc2)cc1 (stereo not drawn)	i
O=C(c1ccc(Nc2nccc(-c3cc4ccccc4s3)n2)cc1)N1CCC(N2CCCC2)CC1	+
CC1(C(=O)NC2CCCCC2)Cn2c(cc3sccc32)C(=O)N1CCc1ccccc1 (stereo not drawn)	i
CC(C)c1cc2c(c(O)c1O)[C@@]13CCCC(C)(C)[C@@H]1[C@H](OC3=O)C2=O	i
CC(O)CN1CC2(CCC1=O)CCN(Cc1cncn1C)CC2 (stereo not drawn)	i
CC1CCC(NC(=O)C2(C)Cn3c(nc4ccccc43)C(=O)N2CC(C)c2ccccc2)CC1 (stereo not drawn)	i
COCCOC(=O)C1=C(C)NC2=C(C(=O)CC(c3ccccc3OC)C2)C1c1cccc(O)c1 (stereo not drawn)	i
COc1ccc(N2CCN(C(=O)c3ccc(Nc4nc5ccccc5n5nnnc45)cc3)CC2)cc1	i
COc1ccc(-c2noc(-c3cccn3CC(=O)NC(C)C)n2)cc1F	i
CCCc1cc2c(N3CCN(C4=NCC(C)(C)S4)CC3)ncnc2s1	+
CCCN1C(=O)c2cc(C(=O)NCc3cccc(OC)c3)nn2CC1(C)C(=O)NC1CCCC1 (stereo not drawn)	i
O=C(NC1CCN(CC(F)(F)F)CC1)c1ccc(-c2cccc(F)c2)nc1	i
SMILES	Methyltransferases
CC(C)CN(CCCN1C(=O)c2cc3occc3n2CC1(C)C(=O)NC1CCCCCC1)CC(C)C (stereo not drawn)	i
Cc1cnc(-c2cccnc2)n1C1CCN(S(=O)(=O)c2ccc3c(c2)OCCO3)CC1	i
COc1cc(CCc2ccccc2)c(C(=O)O)c2c1CC(C(C)(C)O)O2 (stereo not drawn)	i
CC/C=C/CC1=C(CCCCCCCC(=O)O)CCC1=O	i
C=C1C(=O)O[C@H](CCC)[C@H]1C(=O)O	i
O=C1N(CC2CC2)CCCC1(O)CNCc1cc(F)cc(F)c1 (stereo not drawn)	i
CC(C)CNC(=O)c1ccc2c(=O)n(CC(C)C)c3nnc(SCC(N)=O)n3c2c1	i
COc1ccc(-n2c(=O)[nH]c3cccnc32)cc1OC	i
CCc1cccc(NC(=O)Cn2nc3n(CCC(C)C)c(=O)c4ccc(C(=O)NC(C)C)cc4n3c2=O)c1	i
COc1cc(OC)cc(N2C(=O)c3cc(-c4cccs4)nn3CC2(C)C(=O)NC2CCCCC2)c1 (stereo not drawn)	i
Cc1cc(C)cc(N2C(=O)c3cc4occc4n3CC2(C)C(=O)NC2CCCCCC2)c1 (stereo not drawn)	i
O=C(Cc1c[nH]c2ccccc12)NCCc1c[nH]c2ccc(Cl)cc12	i
CC(C)CNc1ccc2c(n1)C(C)(C(=O)NCc1cccnc1)CN(Cc1ccccc1)C2 (stereo not drawn)	i
C=CC(=O)Nc1cccc(CN2C(=O)N(c3c(Cl)c(OC)cc(OC)c3Cl)Cc3cnc(NCCCCN(CC)CC)nc32)c1	+
N#Cc1cccc(-c2c[nH]c3ncnc(N4CCOCC4)c23)c1	+
CC(O)(CC(=O)O)CC(=O)OCc1ccc(O[C@@H]2O[C@H](CO)[C@@H](O)[C@H](O)[C@H]2O)cc1 (stereo partly drawn)	+
COc1cc(/C=C/C(=O)OC[C@H]2O[C@@H](OC3OC=C(C(=O)O)C4C(O)CC(C)(O)C34)[C@H](O)[C@@H](O)[C@@H]2O)cc(OC)c1O (stereo partly drawn)	+
Cc1cc(NC(=O)c2cccc(NC(=O)/C=C/CN(C)C)c2)ccc1Nc1nccc(-c2cccnc2)n1	+
C/C=C(\C)C(=O)O[C@H]1C=CC(=O)O[C@H]1/C=C/[C@@H](O)[C@H](C)O	i
CCCCN1C(=O)c2cc(C(=O)N3CCC(N4CCCCC4)CC3)nn2CC1(C)C(=O)NC1CCCC1 (stereo not drawn)	i
c1cc(-c2ccnc3nc(C4CCC4)nn23)ccn1	i
COc1ncc(Nc2ncc([C@H](C)N3CCN(S(C)(=O)=O)CC3)cc2-c2nc(C)nc(N)n2)cc1F	i
Cc1cc(C)n(-c2cccc(CN(C)C(=O)Cn3nnnc3CN3CCOCC3)c2)n1	i
